Source: PubChem BioAssay AID2717 (Broad Institute, 2010)
The whole screen tested about 300,000 compounds, of which about 3,200 (1.1%) were called active. Many of the other results were omitted from the sample, so actives are more common in it than they were. Unmarked numbers belong to inactive results. Rule as the data show it: active = inhibition above about 75%; inconclusive = no clear call, values can overlap the other calls; inactive = below that; tested in HMLE shEcad cells.

assay: cancer stem cell viability inhibitors, primary screen, luminescence (AID 2717); conditions: cancer stem cell-like cells viability, at 7.5 µM, stronger effect = higher value

Compound	inhibition
CCN(C(=O)CSc1nnnn1-c1ccc(OC)cc1)C1CCS(=O)(=O)C1 (centres undefined)	-11.6%
CSCCC1NC(=O)N(CC(=O)Nc2cccc(S(=O)(=O)N3CCCCCC3)c2)C1=O (centres undefined)	-15.7%
COc1ccc(Cl)cc1NC(=O)COC(=O)c1ccc(Br)o1	0.173%
CC(C)CC(=O)N1CCN(Cc2cccc(Cl)c2)CC1	-2.32%
CNC(=S)N/N=C/c1cn(Cc2ccc(C)cc2)c2ccccc12	109% (active)
CCn1nnc2cc(C(=O)Nc3ccc(C(=O)OC(C)C)cc3)ccc21	-0.631%
COc1ccc([C@H]2CC(=O)C=C(c3ccc(CO)cc3)C2)cc1	-11%
Cc1nn(-c2ccccc2)c(C)c1NC(=O)COc1ccc(Cl)cc1Cl	22.1%
CC[C@H]1CN2CCc3cc(OC)c(OC)cc3[C@@H]2C[C@@H]1C[C@H]1NCCc2cc(OC)c(OC)cc21	76.3% (active)
COc1ccc(CNc2nc(NCc3ccc(OC)cc3)c3ncn(C4CCCC4)c3n2)cc1	62.8%
O=c1c(-c2ccccc2)coc2cc(O)ccc12	0.886%
COc1ccc2c(c1)CCNC2Cc1ccc(OC)c(O)c1 (centres undefined)	10.2%
O=C(CCc1nc(-c2ccccc2)no1)Nc1cccc(C(=O)NC2CC2)c1	1.1%
CC(=O)Nc1ccc(NC(=O)COc2ncnc3ccccc23)cc1	-6.11%
COc1ccccc1C(=O)COC(=O)COc1ccc(C#N)cc1	2.49%
CC(=O)Nc1ccc(Nc2c3ccccc3nc3ccccc23)cc1	85.3% (active)
O=C(COc1ccc([N+](=O)[O-])cc1Cl)Nc1ccc2[nH]c(=O)[nH]c2c1	-8.82%
COc1cccc(NC(=O)CSc2nnc(C3CCCCC3)n2N)c1	-6.52%
CCCC(=O)Nc1ccc(C(=O)N/N=C/c2ccc[nH]2)cc1	110% (active)
CCc1c(C)sc(NC(=O)c2ccc(Br)o2)c1C(=O)OC	28.8%

Compound	inhibition
O=C(COC(=O)c1cc(S(=O)(=O)N2CCOCC2)ccc1F)NC1CC1	-6.89%
COc1ccc2sc(-c3ccc(S(C)(=O)=O)cc3)c(C#Cc3cncn3C)c2c1	45.5%
Oc1ccccc1N1CCN(c2ncnc3sc(-c4ccccc4)cc23)CC1	80.7% (active)
Cc1cc(C)c(CN2CCN(C(=O)Cn3ccc(NC(=O)OCc4ccccc4)nc3=O)CC2)c(C)c1	-17.4%
Oc1ccc(Br)cc1/C=N/Nc1ccccn1	101% (active)
CCN1CCN(CCNC(=O)c2ccc3c(c2)NC(=O)/C(=C\c2ccc(OC)c(OC)c2)S3)CC1	12.1%
CCN1C(=O)/C(=C\N2CCOCC2)SC1=S	-22.1%
Cc1cc(NC(=O)CSc2ncc(C(F)(F)F)cc2Cl)no1	-11.1%
COc1ccc(Cc2nc(-c3ccccn3)no2)cc1OC	-15.9%
C=CC[C@@H](CC(=O)N[C@@H](CO)Cc1ccccc1)C(=O)NCCOC(=O)[C@@H](CC=C)CC(=O)OC(C)(C)C	-6.46%
COc1ccc2c(c1)O/C(=C\c1ccccc1O)C2=O	-1.63%
CCCCCCc1cc2cc(-c3nnc(-c4ccccc4)o3)c(=O)oc2cc1O	118% (active)
CCc1ccc(NC(=O)COC(=O)c2cccs2)cc1	-11.1%
COc1ccc(C2(c3ccc(OC)cc3)NC(=O)N(CC(=O)Nc3cc(C)on3)C2=O)cc1	-19.5%
Cc1ccc(C)c(NC(=S)NNC(=S)Nc2ccc(C(C)C)cc2)c1	102% (active)
Cc1cccc(NC(=O)c2nc[nH]c2C(=O)NCC(=O)OCc2ccccc2)c1	-0.27%
O=C(CCc1ccc(S(=O)(=O)N2CCOCC2)cc1)OCC(=O)c1ccc(Br)cc1	7.19%
COc1ccc(C(=O)Nc2cc(S(=O)(=O)N3CCCC3)ccc2Cl)cc1	7.7%
COc1ccc2sc(-c3ccccc3OC)c(-c3ccc(OCCN4CCCC4)cc3)c2c1	105% (active)
O=C(NNC(=O)c1ccc(Cl)cc1Cl)c1cccs1	5.32%

Compound	inhibition
CCOC(=O)N/N=C/c1cn(Cc2ccccc2Cl)c2ccccc12	7.15%
Cc1cccc(-n2ncc(Cl)c(Cl)c2=O)c1	138% (active)
CN(Cc1ccc(F)cc1)C(=O)CN1C(=O)c2ccccc2S1(=O)=O	1.87%
COc1ccccc1C(=O)NCC(=O)OCC(=O)NNC(=O)c1ccc(Br)cc1	-1.35%
NC(=O)NC(=O)CSc1nc2cc([N+](=O)[O-])ccc2n1-c1cccc(C(F)(F)F)c1	84.3% (active)
O=C(c1cccc(Cl)c1)N1CCN(Cc2ccccc2)CC1	-14.8%
CC1Cc2ccccc2N1S(=O)(=O)c1cccc(C(=O)OCC(=O)N2CCOCC2)c1 (centres undefined)	-6.52%
CCOC(=O)CCCNC(=O)COC(=O)/C=C/c1ccc2c(c1)OCO2	-10.5%
O=C1OC[C@@H]2CCCN2C(=O)[C@H](CC(=O)N(CCO)Cc2ccccc2)C/C=C\CC[C@@H]1Cc1ccc(F)cc1	-11.9%
Cn1cncc1C#Cc1c(-c2ccsc2)sc2ccccc12	107% (active)
COCC(C)n1c(SCC(=O)NC2CCCCC2C)nc2ccccc2c1=O (centres undefined)	4.54%
CC(=O)N(C1=C(Cl)C(=O)c2ccccc2C1=O)c1ccc(C(=O)O)cc1	102% (active)
CC(=O)Nc1ccc(N2C(=O)C3C4C=CC(CC4)C3C2=O)cc1 (centres undefined)	5.09%
O=C(O)c1cccc(S(=O)(=O)Nc2ccc(O)cc2Sc2nc3ccccc3s2)c1	-15.7%
Cc1ccc(NS(=O)(=O)c2ccc(C(C)C)cc2)cc1S(=O)(=O)N1CCOCC1	-16.7%
O=C(OCC(=O)N1CCCCCC1)c1ccc(Br)c(S(=O)(=O)N2CCOCC2)c1	-10.2%
O=C(CCNC(=O)c1ccc(Cl)cc1)NC1CCCc2ccccc21 (centres undefined)	27%
Cc1cc(C)cc(OCC(=O)Nc2ccc(N3CCOCC3)cc2N2CCOCC2)c1	6.1%
C=C(C)COc1ccc(-c2n[nH]c(C)c2-c2ccccc2)c(O)c1	-11.5%
